Measurements taken from PubChem BioAssay (NCI).
About 83,000 compounds went through this panel and 20% of them were active in at least one assay; those are over-represented in the sample as a whole.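 For each line, cells grew in 96-well plates with the test compound present at a single concentration for 48 hours.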 The source made the active and inactive calls. Rule for the calls: active = growth percent below 10; inactive = the rest.

System: HL-60(TB) leukemia
Assay: NCI-60 one-dose screen, 48 h (100 = growth as untreated, 0 = no growth, -100 = all killed)
Settings: 10 µM unless noted

Compound | growth
CN1CCc2c(c3ccccc3c3ccccc23)C1 | 35.1% (inactive)
COc1ccc(-c2cc(-c3cccc(Cl)c3)c(C#N)c(=O)[nH]2)c(OC)c1 | 95.6% (inactive)
CCN(CC)c1ccc2nc3c4ccccc4c(=O)cc-3n(-c3ccccc3)c2c1 | -26.7% (active)
O=C(Cc1c(F)cccc1Cl)Nc1ccc(S(=O)(=O)Nc2ncccn2)cc1 | 120% (inactive)
O=C(Cc1nc2cc(Cl)c(Cl)cc2nc1CC(=O)c1ccccc1)c1ccccc1 | 29.7% (inactive)
NC(=S)CN1CCOCC1 | -12.8% (active)
C/C(=N\Nc1ccc([N+](=O)[O-])cn1)c1ccc(N)cc1 | -30.8% (active)
N#Cc1c(-c2ccc(Cl)cc2)nc(NN2C(=O)c3ccccc3C2=O)nc1N1CCOCC1 | 99.8% (inactive)
CN1CCCCC1CCN1c2ccccc2Sc2ccc(Br)cc21 (stereo not given) | 34.9% (inactive)
COc1ccc(/C=C2\N=C(c3cccnc3)N(c3ccccc3)NC2=O)cc1 | 95% (inactive)
O=C1C(Cl)=C(N/N=c2/[nH][nH]/c(=N/NC3=C(Cl)C(=O)c4ccccc4C3=O)c3ccccc23)C(=O)c2ccccc21 | 39.5% (inactive)
Nc1n[nH]c2ccc([C@@H]3Nc4c(F)cc5[nH]ncc5c4[C@H]4C5CCC(C5)[C@@H]34)cc12 (stereo not given in full) | 1.76% (active)
COc1ccc(Nc2ncc(C(N)=O)c(NCCCNC(=O)C3CCC3)n2)cc1 | 46.6% (inactive)
CCCN1CCN(c2ccc3nc(-c4ccc5nc(-c6ccc(OCC)c(OCC)c6)[nH]c5c4)[nH]c3c2)CC1 | -23.1% (active)
CO[C@]12C=C/C(=C(/C(=O)OCc3cccnc3)C(=O)CCCCCCCC[C@]3(OC)C=C/C(=C(/C(=O)OCc4cccnc4)C(=O)CCCCCCCC1)O3)O2 | -29.3% (active)
CC[C@@H](c1ccc2cc(OC)ccc2c1)C(C)(C)C(=O)F | 104% (inactive)
O=C(/C=C/c1ccc[nH]1)c1ccc(-n2ccc(C(F)(F)F)n2)c(F)c1 | -11.3% (active)
Cc1cccc(Oc2ccc(Nc3ncnc4ccc(NC(=O)CNCCO)cc34)cc2Cl)c1 | -26.1% (active)
N=C1/C(=C2\NC3C=CC=CC3S2)C(c2ccc(Cl)cc2)C2C(=O)N(c3ccccc3)C(=S)N12 (stereo not given) | 100% (inactive)
CC1(C)c2ccccc2C(=O)C1(Br)Cc1ccccc1 (stereo not given) | 9.51% (active)

Compound | growth
COc1cc(/C=N/O)nc(-c2ccccn2)c1 | -13.5% (active)
O=C(NCc1ccccc1O)c1cccc2ccccc12 | 66.7% (inactive)
O=C(N/N=C/c1ccc(Oc2ccccc2)cc1)c1cnn2c1NC(c1ccccc1)C2 (stereo not given) | 78.6% (inactive)
CC1(C)CC[C@]23CC[C@]4(C)[C@H](CC[C@@H]5[C@@]6(C)C/C(=C/c7ccncc7)C(=O)C(C)(C)[C@@H]6CC[C@]54C)[C@H]2[C@H]1OC3=O | 43% [100 µM] (inactive)
O=C1/C(=C/c2cccs2)CCC/C1=C\c1cccs1 | 93.8% (inactive)
COc1ccc(-c2nc(SCCC(C)C)nc(N/N=C(/C)c3ccc(N)cc3)c2C#N)cc1 | 83.8% (inactive)
Cc1cc(N2CCCCC2)nc(NCc2cc(Nc3ccnc4cc(Cl)ccc34)ccc2F)n1 | -65.7% (active)
Cc1cc(Cl)ccc1Nc1nc(C(F)(F)F)ccc1C(=O)N/N=C/c1ccc(N(C)C)cc1 | 12.4% (inactive)
N#CCc1csc(Cc2ccccc2)n1 | 95.7% (inactive)
OCC(O)COc1ccc(Cl)cc1Cl (stereo not given) | 103% (inactive)
O=C(Nc1ccc(Cl)cc1F)c1cc(Br)ccc1O | -39.8% (active)
COc1ccc(Cn2cc(COc3ccc4c5ccnc(C)c5n(CCCc5ccccc5)c4c3)nn2)cc1 | -55.7% (active)
COc1cc(C)c2c(=O)c3c(oc2c1)C(=O)c1c(O)c(OC)cc(O)c1C3=O | -45.4% (active)
COc1ccc(Oc2c(I)cc(CC(NC(C)=O)C(=O)O)cc2I)cc1 (stereo not given) | 86.3% (inactive)
CCOC(=O)c1c[nH]n2c(=S)ncnc12 | 91.2% (inactive)
Cc1cc2nc(-c3ccccc3)c(-c3ccccc3)nc2cc1C | 48.3% (inactive)
Cc1ccc(-c2nc3nc(-c4ccc(F)cc4)nc(N4CCCNCC4)c3o2)cc1 | -70.3% (active)
C=CCOC(=O)C1=C(C)N(CC)C(=O)NC1c1c(Cl)n(C)c2ccccc12 (stereo not given) | 99.2% (inactive)
O=c1[nH]c(-c2ccncc2)nc2sc3c(c12)CCCCCC3 | 91.4% (inactive)
N#Cc1c2ncccc2c2nnc3cc(Cl)c(Cl)cc3n12 | 80.4% (inactive)
